This note sets out measurements from PubChem BioAssay (Tox21).

Assay [1] is described as follows: A CellTox Green Cytotoxicity Assay to monitor cytotoxicity in HEK293 cells - 32 hour (AID 1224881). Also: nearly all actives have a fitted effect of over 40% in size. Particulars: CellTox Green fluorescence; series mostly up to 76.8 µM. The method, boiled down: (§1)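 Read-out: fluorescence of a cell-impermeant cyanine dye staining DNA of dead cells, proportional to cytotoxicity. HEK293, 600 cells/well with reagent, compound (23 nL DMSO) added after 5 h; reads at 0, 8, 16, 24, 32, 40 h.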

Assay [2] is described as follows: A CellTox Green Cytotoxicity Assay to monitor cytotoxicity in HepG2 cells - 0 hour (AID 1224882). Also: nearly all actives have a fitted effect of over 35% in size. Conditions: CellTox Green fluorescence; series mostly up to 76.8 µM. In short, it runs like this: (§2)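 HepG2, 600 cells/well premixed w/ CellTox Green; 5 h settle, 37 C/5% CO2; pintool cpd add (DMSO); 37 C, 40 h; fluorescence read at 0, 8, 16, 24, 32, 40 h.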
A short description of assay [3]: A CellTox Green Cytotoxicity Assay to monitor cytotoxicity in HepG2 cells - 32 hour (AID 1224883). Also: nearly all actives have a fitted effect of over 50% in size. Particulars: CellTox Green fluorescence; series mostly up to 76.8 µM. The method, boiled down:
as §2

Assay [4] in a line: qHTS RealTime-Glo MT Cell Viability Assay in HepG2 cells - 16 hour (AID 1224885). Also: nearly all actives have a fitted effect of over 50% in size. Particulars: RealTime-Glo luminescence; series mostly up to 76.8 µM. In short, it runs like this:
(§3)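 Viability was tracked continuously by NanoLuc luminescence from prosubstrate reduced by living HepG2 cells, at successive time points over 40 h of compound exposure. Cells with reagent were preincubated 5 h at 37 °C before compound addition.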
(In general: qHTS replaces the single test concentration by a dilution series.)

Assay [5] in a line: qHTS RealTime-Glo MT Cell Viability Assay in HEK293 cells - 24 hour (AID 1224886). Also: top concentration of the series differs between compounds; nearly all actives have a fitted effect of over 50% in size. Conditions: RealTime-Glo luminescence; series mostly up to 76.8 µM. In short, it runs like this: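 Viability tracked continuously by luminescence as live cells reduce a prosubstrate for NanoLuc; HEK293 cells preincubated 5 h, compound-treated at 37 C, and read at 0, 8, 16, 24, 32 and 40 h.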
Assay [6] is described as follows: qHTS RealTime-Glo MT Cell Viability Assay in HEK293 cells - 8 hour (AID 1224887). Also: top concentration of the series differs between compounds; nearly all actives have a fitted effect of over 50% in size. Conditions: RealTime-Glo luminescence; series mostly up to 76.8 µM. In short, it runs like this:
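Luminescence readout at each listed time point; HEK293, 600 cells/well, RealTime-Glo MT reagent added with cells; compounds pinned (23 nL in DMSO) after 5 h at 37 C; continuous culture at 37 C.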

Assay [7] is described as follows: A CellTox Green Cytotoxicity Assay to monitor cytotoxicity in HEK293 cells - 16 hour (AID 1224888). Also: nearly all actives have a fitted effect of over 35% in size. Particulars: CellTox Green fluorescence; series mostly up to 76.8 µM. The method, boiled down:
as §1

A short description of assay [8]: qHTS RealTime-Glo MT Cell Viability Assay in HepG2 cells - 0 hour (AID 1224889). Also: nearly all actives have a fitted effect of over 50% in size. Conditions: RealTime-Glo luminescence; series mostly up to 76.8 µM. In short, it runs like this: as §3
Assay [9] is described as follows: qHTS assay to identify small molecule antagonists of the estrogen receptor alpha (ER-alpha) signaling pathway using the BG1 cell line in the presence of 0.1 nM 17-beta-estradiol - cell viability counter screen (AID 1259241). Also: nearly all actives have a fitted effect of over 40% in size. Particulars: VM7Luc4E2 (BG1) viability, CellTiter-Fluor protease, 22 h, 0.1 nM estradiol agonist added; series mostly up to 92.4 µM. The method, boiled down:
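Cells were plated and left 24 hr, compounds in DMSO were pinned in, 17beta-estradiol was added to 0.1 nM final, and after 22 hr CellTiter-Fluor reagent was added for 30 min before fluorescence was read.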

Assay [10] can be described thus: qHTS assay to identify small molecule antagonists of the androgen receptor (AR) signaling pathway using the MDA cell line in the presence of 0.5 nM R1881 - cell viability counter screen (AID 1259242). Also: nearly all actives have a fitted effect of over 45% in size. Conditions: MDA-kb2 viability, CellTiter-Fluor protease fluorescence, 16 h; series mostly up to 92.4 µM. In short, it runs like this:
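Live-cell protease fluorescence, CellTiter-Fluor, 30 min at 37C. Cells: MDA-kb2, 3,000/well, preincubated 5 hr. Compounds plus 0.5 nM R1881 final, 16 hr, 37C, 0% CO2.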

A short description of assay [11]: qHTS assay to identify small molecule HDAC inhibitors (AID 1259364). Also: potency is read from the fitted curve at half-maximal effect.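 Also: wild-type HCT-116 cells with endogenous class I/II HDAC activity; nearly all actives have a fitted effect of over 45% in size.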 Particulars: HCT-116 HDAC-Glo I/II luminescence, 2 h; series mostly up to 92.4 µM. The method, boiled down: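 HCT-116 (wild type), 1,500 cells/well, overnight; compound 2 hr 37C 5% CO2; HDAC-Glo I/II reagent 30 min RT; luminescence readout.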
Assay [12] can be described thus: qHTS assay to identify small molecule HDAC inhibitors - cell viability counter screen (AID 1259365). Also: nearly all actives have a fitted effect of over 50% in size. Conditions: HCT-116 viability, CellTiter-Glo ATP luminescence, 2 h; series mostly up to 92.4 µM. In short, it runs like this: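 Counter screen in wild-type HCT-116 cells: compounds dissolved in DMSO are pin-transferred onto overnight-plated cells and left 2hr at 37C. ATP-based CellTiter-Glo luminescence then measures viable cells.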

Assay [13] is described as follows: qHTS assay to identify small molecule agonists of the sonic hedgehog signaling (Shh) pathway - cell viability counter screen (AID 1259366). Also: nearly all actives have a fitted effect of over 50% in size. Particulars: NIH/3T3 Gli1-Luc viability, CellTiter-Fluor, 24 h; series mostly up to 92.4 µM. The method, boiled down: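 Cells are plated at 2,000 per well and left 4hr at 37C, 5% CO2 before compound addition. After 23hr of treatment, CellTiter-Fluor reagent is added for 1hr at 37C and fluorescence is measured.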

A short description of assay [14]: qHTS assay to identify small molecule antagonists of the sonic hedgehog signaling (Shh) pathway - cell viability counter screen (AID 1259367). Also: nearly all actives have a fitted effect of over 55% in size. Particulars: NIH/3T3 Gli1-Luc viability, CellTiter-Fluor, 24 h; series mostly up to 92.4 µM. In short, it runs like this: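 Tox21 library chemicals were tested on a Gli1-Luc NIH/3T3 clone (2,000 cells/well) stimulated by conditioned medium; viability was quantified as fluorescence from CellTiter-Fluor reagent added at 23 hr.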

Assay [15] is described as follows: qHTS assay to identify small molecule agonists of the sonic hedgehog signaling (Shh) pathway (AID 1259368; calls by dose curve;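 also: NIH/3T3-derived 3T3Gli1-Luc cells carrying a stable Gli1-driven firefly luciferase reporter; nearly all actives have a fitted effect of over 15% in size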). Conditions: NIH/3T3 Gli1-Luc reporter, luciferase, 24 h; series mostly up to 92.4 µM. In short, it runs like this:
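Read-out: firefly luciferase luminescence from a Gli1 response element reporter stably integrated in NIH/3T3-derived 3T3Gli1-Luc cells, measured 30 min at room temperature after reagent addition. Compound exposure lasted 24 hr at 37 C, 5% CO2.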

Assay [16] in a line: A CellTox Green Cytotoxicity Assay to monitor cytotoxicity in HEK293 cells - 8 hour (AID 1224884). Also: nearly all actives have a fitted effect of over 35% in size. Also: potency is read from the fitted curve at half-maximal effect. Conditions: CellTox Green fluorescence; series mostly up to 76.8 µM. The method, boiled down: as §1
The nature of assay [17]: A CellTox Green Cytotoxicity Assay to monitor cytotoxicity in HepG2 cells - 8 hour (AID 1224890). Also: nearly all actives have a fitted effect of over 45% in size. Conditions: CellTox Green fluorescence; series mostly up to 76.8 µM. In short, it runs like this:
as §2

The target in assay [18] is Estrogen receptor (Homo sapiens) (UniProt P03372). Description: qHTS assay to identify small molecule antagonists of the estrogen receptor alpha (ER-alpha) signaling pathway using the BG1 cell line in the presence of 0.1 nM 17-beta-estradiol (AID 1259244). Also: nearly all actives have a fitted effect of over 50% in size. Also: potency is read from the fitted curve at half-maximal effect. Conditions: VM7Luc4E2 (BG1) ERE-luciferase, antagonist mode, 0.1 nM E2, 22 h; series mostly up to 92.4 µM. The method, boiled down:
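Luminescence after ONE-Glo (30 min, room temperature) measured ERE-luciferase activity in VM7Luc4E2 cells treated 22 h with compound and 0.1 nM final 17beta-estradiol as stimulator.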

A short description of assay [19]: qHTS assay to identify small molecule phospholipidosis (PLD) inducers (AID 1259344; active = well fitted curve in the direction sought with a large enough effect; an effect the other way counts as inactive or inconclusive). Conditions: HepG2 phospholipidosis, LipidTOX Red imaging, 24 h; series mostly up to 38.3 µM. In short, it runs like this: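 Image-based: LipidTOX Red pit count/intensity per well and per cell; HepG2, 24 h compound at 37 C, PFA fixation, Hoechst counterstain.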
Assay [20] concerns the target Androgen receptor (Homo sapiens) (UniProt P10275). Description: qHTS assay to identify small molecule antagonists of the androgen receptor (AR) signaling pathway using the MDA cell line in the presence of 0.5 nM R1881 (AID 1259243). Also: nearly all actives have a fitted effect of over 50% in size. Conditions: MDA-kb2 MMTV-luciferase, R1881 0.5 nM, 16 h; series mostly up to 92.4 µM. In short, it runs like this:
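MDA-kb2, MMTV-luc (AR/GR elements); 3,000 cells/well; cpd + 0.5 nM R1881 final; 16 hr 37C, 0% CO2; ONE-Glo 30 min RT; luminescence.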

Results filed as inconclusive are left out. Where a structure was tested more than once in an assay, its records may differ in their call. Activity calls are given as the source filed them. Unless noted, calls follow the shape of the dose curve; as a rule, active = well fitted curve in the direction sought with a large enough effect in the repeat runs; inconclusive = weak or mixed curves; inactive = no such curve, though single readings can be large; an effect the other way counts as inactive or inconclusive.

Sequence of Estrogen receptor (Homo sapiens) (P03372 whole entry, looked up): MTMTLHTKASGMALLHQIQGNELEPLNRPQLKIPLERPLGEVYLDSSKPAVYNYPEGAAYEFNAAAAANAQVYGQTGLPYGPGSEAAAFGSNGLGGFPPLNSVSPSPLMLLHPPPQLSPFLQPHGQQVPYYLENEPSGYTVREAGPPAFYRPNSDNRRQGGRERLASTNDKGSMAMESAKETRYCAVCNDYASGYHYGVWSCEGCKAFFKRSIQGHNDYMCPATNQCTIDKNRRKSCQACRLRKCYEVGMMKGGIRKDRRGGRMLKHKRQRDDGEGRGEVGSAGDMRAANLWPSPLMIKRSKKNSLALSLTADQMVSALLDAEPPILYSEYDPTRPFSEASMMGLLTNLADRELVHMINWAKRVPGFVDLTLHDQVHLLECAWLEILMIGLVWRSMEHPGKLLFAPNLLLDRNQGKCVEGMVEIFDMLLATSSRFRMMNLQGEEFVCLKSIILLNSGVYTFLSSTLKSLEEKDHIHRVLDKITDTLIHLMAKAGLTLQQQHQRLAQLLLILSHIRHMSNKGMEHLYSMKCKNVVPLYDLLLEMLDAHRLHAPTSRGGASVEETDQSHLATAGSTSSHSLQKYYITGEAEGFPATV
Sequence of Androgen receptor (Homo sapiens) (P10275 whole entry, looked up): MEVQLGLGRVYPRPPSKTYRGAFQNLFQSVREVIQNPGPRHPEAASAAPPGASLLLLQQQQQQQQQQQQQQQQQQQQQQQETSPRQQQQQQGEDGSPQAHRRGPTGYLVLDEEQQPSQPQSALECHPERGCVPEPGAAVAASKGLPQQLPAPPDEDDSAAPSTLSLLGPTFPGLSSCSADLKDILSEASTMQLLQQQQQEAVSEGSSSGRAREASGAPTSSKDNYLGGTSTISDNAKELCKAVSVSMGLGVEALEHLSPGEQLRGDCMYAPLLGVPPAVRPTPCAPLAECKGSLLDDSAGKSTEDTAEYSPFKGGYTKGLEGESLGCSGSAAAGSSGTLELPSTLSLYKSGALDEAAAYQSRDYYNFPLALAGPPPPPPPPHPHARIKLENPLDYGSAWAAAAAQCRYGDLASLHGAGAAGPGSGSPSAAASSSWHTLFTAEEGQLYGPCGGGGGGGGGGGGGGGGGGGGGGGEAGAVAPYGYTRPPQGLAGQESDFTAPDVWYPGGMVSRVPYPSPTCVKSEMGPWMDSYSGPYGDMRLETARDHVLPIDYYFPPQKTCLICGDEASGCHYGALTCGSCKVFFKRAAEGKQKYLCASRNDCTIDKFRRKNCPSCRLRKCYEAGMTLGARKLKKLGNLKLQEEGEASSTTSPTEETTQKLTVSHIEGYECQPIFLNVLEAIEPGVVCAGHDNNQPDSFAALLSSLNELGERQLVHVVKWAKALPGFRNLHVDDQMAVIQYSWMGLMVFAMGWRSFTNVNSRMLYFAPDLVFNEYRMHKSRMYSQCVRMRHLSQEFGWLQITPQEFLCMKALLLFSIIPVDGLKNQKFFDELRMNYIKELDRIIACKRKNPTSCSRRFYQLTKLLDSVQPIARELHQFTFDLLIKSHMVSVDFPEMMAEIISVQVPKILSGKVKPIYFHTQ

For the compound `O=C(Cc1ccccc1)c1ccccc1`, the Potency result in [1], in assay [2], in [3], in assay [4], in assay [5] and in [6] was “inactive” each time. Besides, the Potency result in assay [7], in [9], in assay [10], in [12], in assay [13] and in assay [14] was “inactive” throughout. In addition, the Potency result in assay [15] was “inactive”. Besides, the outcome in [8] was inactive. Besides, in [11], the Potency was 27.3 µM (active).
As for `C#C[C@]1(O)CC[C@H]2[C@@H]3CCC4=CC(=O)CCC4=C3C=C[C@@]21CC`, the Potency result in [1], in assay [2], in assay [16], in assay [4], in assay [6] and in assay [7] was “inactive” each time. In addition, the Potency entry in assay [17], in [9], in assay [10], in assay [11], in [12] and in assay [13] was “inactive” each time. Also, the Potency result in [14] and in assay [15] was “inactive” in each case. Further, the outcome in assay [8] and in assay [19] was inactive. The Potency in assay [18] is 13.3 µM (active).
Take `CN1CC[C@]23c4c5ccc(O)c4O[C@H]2[C@@H](O)C=C[C@H]3[C@H]1C5`: the Potency result in [1], in assay [3], in [16], in assay [4], in assay [5] and in [6] was “inactive” each time. Further, the Potency entry in assay [7], in assay [17], in [9], in assay [10], in assay [20] and in [11] was “inactive” each time. Further, the Potency result in assay [12], in [14] and in assay [15] was “inactive” each time. Besides, the compound was called inactive in assay [8] and in assay [19].
Regarding `CCC1(CC)C(=O)NC(=O)NC1=O`, the Potency result in [1], in [2], in assay [16], in assay [4], in [5] and in assay [6] was “inactive” in each case. Besides, the Potency result in assay [7], in assay [17], in assay [9], in assay [10], in assay [18] and in assay [11] was “inactive” each time. The Potency result in [12], in assay [13], in assay [14] and in assay [15] was “inactive” throughout. Besides, the compound was classed as inactive in [8] and in [19].
Turning to `COc1cc(C[C@@H](C)N)c(OC)cc1Br`, the Potency result in assay [1], in assay [2], in assay [16], in assay [4], in assay [5] and in assay [6] was “inactive” each time. Further, the Potency result in assay [7], in assay [17], in assay [9], in [10], in [18] and in assay [11] was “inactive” in each case. The Potency result in assay [12], in assay [14] and in [15] was “inactive” each time. In addition, in [19], the compound was classed as inactive.
For `OCC1CO1` (centres undefined), the Potency result in assay [1], in assay [4], in assay [5], in assay [6], in assay [7] and in [9] was “inactive” throughout. Moreover, the Potency result in assay [10], in assay [11], in assay [13], in [14] and in assay [15] was “inactive” in each case. The Potency in [16] is 44.4 µM (active) and inactive. For the same compound, in assay [8], the compound was classed as inactive.
Take `CC(Cc1ccccc1)NCc1ccccc1Cl` (centres undefined): the Potency entry in assay [2], in assay [3], in assay [16], in assay [4], in assay [5] and in assay [6] was “inactive” in each case. In addition, the Potency entry in [17], in assay [9], in assay [10], in assay [18], in assay [11] and in [13] was “inactive” in each case. For the same compound, the Potency result in assay [14] and in assay [15] was “inactive” each time. For the same compound, the call in [8] and in assay [19] was inactive.
In the case of `CCCCCBr`, the Potency entry in assay [1], in assay [2], in assay [3], in assay [16], in assay [4] and in [7] was “inactive” in each case. For the same compound, the Potency entry in [17], in assay [9], in assay [10], in assay [20], in [18] and in assay [11] was “inactive” throughout. Besides, the Potency entry in assay [12], in assay [13], in assay [14] and in assay [15] was “inactive” throughout. The outcome in [8] was inactive.
